phage Ecoli inh = E. coli growth loss with phage present. AID 651602. growth absorbance. inhibition, % at 11.9 µM. 360,000 tested, 0.26% active; in the data active = inhibition above about 11%
Tat transport = inhibitors of E. coli Tat protein transport; inhibition, % at 10 µM; AID 488895; 340,000 tested, 0.036% active; E. coli MC4100 TorA-mCherry Tat export, fluorescence;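 active = mean replicate inhibition at least 50% and at least half of replicates individually reaching 50%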;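 note: exported cargo escapes ClpAP degradation while cytoplasmic cargo is degraded and loses fluorescence; 0% = median of neutral control wells and 100% = median of NaSCN control wells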
E coli growth-1 = inhibitors of Escherichia coli growth; AID 1053175; OD600 absorbance (test concentration not listed); OD600, 23 h; stronger effect = lower value; 330,000 tested, 0.21% active;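 active = OD600 absorbance below the run mean of sample wells minus 3.6 SD, in any replicate, cut at about 0.56 in these data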
AddAB inh = less growth of phage-infected E. coli with AddAB; E. coli expressing H. pylori AddAB, absorbance growth; inhibition, % at 11.9 µM; 330,000 tested, 0.29% active; AID 435030; in the data active = inhibition above about 12%;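 note: 0% = vehicle wells of infected cells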
E coli growth-2 = bacterial growth inhibition, counter-screen for AddAB inhibitors; E. coli V3065 growth, OD600 absorbance, 18 h; inhibition, % at 11.9 µM; 330,000 tested, 0.27% active; AID 449728;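 active = inhibition above the campaign's mean inhibition across all tested compounds plus 3 SD, cut at about 9.9% in these data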;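 note: uninfected addAB+ strain grown without phage in ampicillin broth; 0% = DMSO wells and 100% = ciprofloxacin 0.95 µg/ml wells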
RecBCD conf = growth loss of phage-infected V66 E. coli, RecBCD confirmation screen. shares compounds with phage Ecoli inh. E. coli V66 + T4 2- phage, growth OD. inhibition, % at 11.9 µM. 890 tested, 45% active. AID 651982;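 active = mean inhibition over triplicates exceeding the hit threshold derived in the original primary screen, cut at about 11% in these data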
Ecoli viability = bacterial viability inhibition counter-screen for RecBCD | shares compounds with phage Ecoli inh | E. coli viability, absorbance (OD) growth | inhibition, % at 11.9 µM | 890 tested, 29% active | AID 651983; in the data active = inhibition above about 20%;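 note: E. coli strain V66 grown with compound alone and no phage infection; 0% = bacteria with DMSO vehicle only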
AddAB phage OD = growth loss of phage-infected AddAB E. coli, RecBCD counter-screen | shares compounds with phage Ecoli inh | AID 651984 | inhibition, % at 11.9 µM | 890 tested, 45% active | E. coli expressing H. pylori AddAB + T4 phage, OD growth; gene 2 mutant T4, recBCD-deleted host;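 active = mean inhibition above the solvent-only control wells' mean plus 3 SD, cut at about 22% in these data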;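 note: higher means less bacterial growth from phage killing when AddAB is blocked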
* marks the source's active call; other numbers are inactive results; ? = inconclusive; / = not tested or not shown. Hits are enriched below; roughly 0.5% of the tested compounds scored in any of these assays.

SMILES	phage Ecoli inh	Tat transport	E coli growth-1	AddAB inh	E coli growth-2	RecBCD conf	Ecoli viability	AddAB phage OD
Cc1ccc(-c2cc(C(F)(F)F)n3ncc(C(=O)O)c3n2)cc1	2	4	0.76	/	/	/	/	/
O=C(C1=CC(c2coc3ccccc3c2=O)CC(OCCCCO)O1)N1CCN(Cc2ccc3c(c2)OCO3)CC1 (centres undefined)	/	/	0.71	/	/	/	/	/
Oc1c(C(Nc2cccc(C(F)(F)F)c2)c2ccncc2)ccc2cccnc12 (centres undefined)	1	4	0.65	-7	-9	/	/	/
CSCCC(C(=O)NCCCCCCCCCCC(=O)N1CCN(C(=O)OC(C)(C)C)CC1)n1cc(CCO)nn1 (centres undefined)	/	/	0.69	/	/	/	/	/
CCOc1c(Br)cc(CNc2ccc(N3CCOCC3)cc2)cc1OC	98*	4	0.69	-1	1	0	0	-2
Cc1ccc(C(=O)NC(=Cc2ccccc2)C(=O)NCC2CCCO2)cc1 (centres undefined)	/	/	0.7	/	/	/	/	/
C#CCOCCOCCOCCNc1nc(N2CCOCC2)nc(N2CCN(C(=O)C(Cc3ccc(O)cc3)n3cc(C(N)C(C)CC)nn3)CC2)n1 (centres undefined)	/	/	0.72	/	/	/	/	/
CN(CC(=O)Nc1cccc(F)c1)C(=O)CC1CCCCC1	11*	4	0.63	-4	-1	2	1	5
COc1ccc(CCNC(=O)C2CCN(S(=O)(=O)c3ccc(SC)cc3)CC2)cc1	17*	9	0.71	4	-3	-1	-2	-4
Cc1cc2cc(CCNC(=O)c3cccs3)c(=O)[nH]c2cc1C	14*	-9	0.69	11	7	5	6	8
O=C(NCCF)C1CC1C(NP(=O)(c1ccccc1)c1ccccc1)c1ccccc1 (centres undefined)	/	/	0.67	/	/	/	/	/
Nc1nc2cc(Br)ccc2o1	14*	-16	0.65	/	/	11*	11	28*
CCC(C)(C(=O)NC1CCCCC1)N(Cc1cccs1)C(=O)c1ccc(=O)[nH]c1 (centres undefined)	12*	-4	0.65	5	3	-5	-4	2
CNC[C@@H](CC1CCCCC1)NC[C@H](CC(C)C)NCCc1cccc(C(F)(F)F)c1	4	6	/	0	-2	/	/	/
CCn1cc(C(=O)O)c(=O)c2cc(S(=O)(=O)N3CCCCCC3)ccc21	-2	1	0.6	0	1	/	/	/
O=C1SCCN1N=Cc1ccc([N+](=O)[O-])o1	69*	-2	0.063*	/	/	62*	98*	100*
O=C(Nc1ccc(Cl)cc1)c1cc2c(cc1O)[nH]c1ccccc12	12*	0	0.17*	11	10*	10	14	4
CC(C)CC(=O)Nc1ccccc1N1CCN(C(=O)c2ccccc2)CC1	0	-7	0.74	-3	-1	/	/	/
CN1CCN(C(=O)/C=C/c2ccccc2)CC1	3	-5	0.69	3	1	/	/	/
CCN1C(=O)C2C(c3ccc(SC4CCCCC4)cc3)N[C@@](CC(C)C)(C(=O)OC)C2C1=O (some centres undefined)	/	/	0.72	/	/	/	/	/
O=C(NCc1ccccc1)C(c1ccccc1)N(C(=O)c1csnn1)C1CC1 (centres undefined)	3	-2	0.71	3	1	/	/	/
Cc1ccc(NC(=O)NNC(=O)c2cc3ccccc3cc2O)c(C)c1	12*	2	0.7	11	10*	7	8	7
Cc1cc(C(=O)N(C2CCCCC2)C2CCCCC2)no1	12*	0	0.64	3	-3	-1	0	-1
O=C(CCc1ccccc1)NC(c1cccs1)c1cc(Cl)c2cccnc2c1O (centres undefined)	17*	-12	0.64	/	/	9	9	14
Cc1ncc([N+](=O)[O-])n1CCOC(=O)c1ccccc1	1	5	0.63	2	1	/	/	/
SMILES	phage Ecoli inh	Tat transport	E coli growth-1	AddAB inh	E coli growth-2	RecBCD conf	Ecoli viability	AddAB phage OD
COc1ccc(C)c2sc(=NC(=O)c3ccc(C(C)=O)cc3)n(C)c12	2	-7	0.66	3	0	/	/	/
C#Cc1ccc(C2C=C(C(=O)N3CCN(Cc4ccc5c(c4)OCO5)CC3)OC(OCC)C2CCCO)cc1 (centres undefined)	/	/	0.7	/	/	/	/	/
Cc1c(Cl)sn(-c2ccc(Cl)cc2)c1=O	98*	?	0.062*	/	/	99*	100*	100*
CC(=O)NC(c1ccc(Cl)cc1Cl)c1ccc2cccnc2c1O (centres undefined)	24*	-19	/	/	/	17*	20*	21
COC(=O)C(NCc1cccc(CN(C(C(=O)OC)C(C)C)S(C)(=O)=O)c1)C(C)C (centres undefined)	/	/	0.63	/	/	/	/	/
Nc1nc(N)c2cc(S(=O)(=O)c3cccc(C(F)(F)F)c3)ccc2n1	24*	/	/	/	/	32*	27*	59*
FC(F)(F)c1cccc(NC(=S)NCc2ccccc2)c1	12*	0	0.56	9	7	5	7	7
O=[N+]([O-])c1ccc(O)c(C2CCCCC2)c1	12*	-5	0.19*	/	/	7	12	17
Cn1ccnc1SCC(=O)c1ccc(O)cc1	1	4	0.69	0	-1	/	/	/
Cc1ccc(S(=O)(=O)Nc2cc(Cl)c(O)c3ncccc23)cc1	12*	-1	/	11	11*	5	9	9
FC(F)(F)c1cccc(NC(=S)NC2CCCC2)c1	8	1	0.62	6	3	/	/	/
CC(=O)N(N=C1Sc2ccccc2C1=O)c1cccc(C)c1	/	/	0.72	/	/	/	/	/
O=C(NCc1ccc2c(c1)OCO2)Nc1cccc(Cl)c1	2	1	0.68	0	0	/	/	/
CCOC(=O)c1[nH]c2cc(OC)c(OC)cc2c1NC(=O)c1nonc1C	14*	3	0.71	0	0	0	1	0
O=C(/C=C/c1ccc([N+](=O)[O-])cc1)c1ccccc(=O)c1O	16*	11	/	/	/	10	12	-1
Cc1ccc(C(=O)Cn2c(=N)n(N)c3ccccc32)cc1	82*	-4	0.69	3	0	0	0	-4
CCOc1ccc(Cc2onc3c2C(=O)CC(C)(C)C3)cc1OCC	2	6	0.68	2	2	/	/	/
CN(C(=O)C1CCC1C(=O)O)c1nc(-c2ccc(Cl)s2)cs1 (centres undefined)	99*	9	0.64	6	1	-1	0	-2
CCN(CCOC(=O)Nc1ccc(Cl)cc1)C(=O)Nc1ccc(Cl)cc1	11*	/	/	/	/	5	5	1
Cn1cnc([N+](=O)[O-])c1Sc1ncnc2nc[nH]c12	2	-2	0.7	2	1	/	/	/
O=S1(=O)C2CC3C=C[C@]2(CN1Cc1ccc(C(F)(F)F)cc1)O3 (some centres undefined)	/	/	0.69	/	/	/	/	/
NCC(Cc1ccccc1)NCCc1cc(C(F)(F)F)cc(C(F)(F)F)c1 (centres undefined)	/	/	0.61	/	/	/	/	/
COc1cccc(C(Nc2ccccc2)c2ccc3ccc(C)nc3c2O)c1 (centres undefined)	12*	/	/	/	/	5	7	5
O=C(Nc1nc(-c2cccs2)c(C(=O)C(F)(F)F)s1)c1ccccc1	3	16	0.69	7	3	/	/	/

Compound activity (PubChem BioAssay)
